From PubChem BioAssay (NCATS)
Inconclusive results are not listed. The source made the active and inactive calls. Calls come from the whole dose curve; as a rule, active = well fitted inhibition curve with a large enough effect; inconclusive = small, poorly fitted or top-dose-only effect; inactive = flat fitted curve, though single readings scatter.

experiment: qHTS profiling for inhibitors of Plasmodium falciparum proliferation (AID 504749); note: nearly all actives have a fitted effect of over 60% in size;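 for activity, negative = inhibition: 0% = DMSO vehicle and full inhibition = artemisinin control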; conditions: P. falciparum in erythrocytes, SYBR Green DNA, 72 h; at 12.8 µM (top of the series); parasite line A
Text: NIH National Institute of Allergy and Infectious Diseases [NIAID] NIH Chemical Genomics Center [NCGC] MLPCN Grant: None Assay Provider: Xinzhuan Su, NIAID NCGC Assay Overview: Plasmodium falciparum is a virulent malarial parasite that kills 1-2 million people worldwide each year. Transmitted by mosquitoes, the sporozoite form of the parasite enters the blood stream to infect hepatocytes, where they become merozoites that infect red blood cells (erythrocytes). Within erythrocytes, merozoites begin a […] cycle of growth and division, after which the parasite is released to infect new red blood cells. Gametocytes, which form within erythrocytes as well, circulate in the bloodstream and are ingested by the mosquito, thereby completing the life cycle. To profile malarial isolates for differential chemical responses and to identify inhibitors of malarial growth, an assay that measures P. falciparum growth and replication within erythrocytes was employed. This assay uses a DNA binding fluorescent dye (SYBR Green) to detect parasite DNA following cell lysis. Because mature erythrocytes lack DNA, only Plasmodium-derived DNA is detected.
NCGC Assay Protocol Summary: The SYBR Green viability assay was adapted from a method described previously (Plouffe et al., 2008). For screening 3 ul culture medium was dispensed into 1536 well black clear bottom plates (Aurora Biotechnologies) using a Multidrop Combi (Thermo Fisher Scientific Inc.), 23 nL compounds in DMSO were added by a pin tool (Kalypsys), and 5 ul of erythrocytes infected with P. falciparum (0.3% parasitemia, 2.5% hematocrit final concentration) were added. The plates were incubated at 37 C in a humidified incubator in 5% CO2 for 72 h, and 2 ul lysis buffer (20 mM Tris HCl, 10 mM EDTA, 0.16% saponin, 1.6% triton X, 10X SYBR Green I supplied as 10,000X […] by Invitrogen) was added to each well. The plates were mixed for 25 sec with gentle shaking and incubated overnight at room temperature in the dark. The following morning, fluorescence intensity at 485(14) nm excitation and 535(25) nm emission wavelengths was measured on an EnVision (Perkin Elmer) plate reader. Plate reads were normalized relative to the control inhibitor (0.29 uM artemisinin) and vehicle (DMSO) wells present on each plate and then corrected by an algorithm using vehicle-only control plates at the beginning and end of the compound plate stack.
Potency is the fitted concentration of half-maximal effect.

Compound	activity, negative = inhibition
O=C(O)c1ccccc1-c1c2cc(Br)c(=O)cc-2oc2[c]([Hg])c(O)c(Br)cc12	23.4% (inactive)

same assay, conditions: P. falciparum in erythrocytes, SYBR Green DNA, 72 h; at 12.8 µM (top of the series); parasite line B

Compound	activity, negative = inhibition
O=C(O)c1ccccc1-c1c2cc(Br)c(=O)cc-2oc2[c]([Hg])c(O)c(Br)cc12	5.61% (inactive)

same assay, conditions: P. falciparum in erythrocytes, SYBR Green DNA, 72 h; at 28.7 µM (top of the series); parasite line A

Compound	activity, negative = inhibition
CCN1C[C@]2(COC)[C@H](O)C[C@H](OC)[C@]34C1C([C@H](OC)[C@H]23)[C@]1(OC(C)=O)C2[C@@H](OC(=O)c3ccccc3)C(O)(C[C@H]24)[C@@H](OC)[C@@H]1O	-2.64% (inactive)
CO[C@H]1[C@@H](O)CC(OC2[C@@H](O)CC(OC3[C@@H](O)C[C@H](OC4CC[C@@]5(C)C(CCC6C5CC(O)[C@]5(C)[C@H](C7=CC(=O)OC7)CCC65O)C4)O[C@@H]3C)O[C@@H]2C)O[C@@H]1C (stereo partly specified)	-4.67% (inactive)
C[N+](C)(C)CC(=O)[O-]	11.4% (inactive)
CCN(CC)CCO[C@H]1CC[C@@]2(C)C(=CC[C@@H]3[C@H]2CC[C@]2(C)C(=O)CC[C@H]32)C1	-0.0219% (inactive)

same assay, conditions: P. falciparum in erythrocytes, SYBR Green DNA, 72 h; at 28.7 µM (top of the series); parasite line B

Compound	activity, negative = inhibition
CCN1C[C@]2(COC)[C@H](O)C[C@H](OC)[C@]34C1C([C@H](OC)[C@H]23)[C@]1(OC(C)=O)C2[C@@H](OC(=O)c3ccccc3)C(O)(C[C@H]24)[C@@H](OC)[C@@H]1O	-26.7% (inactive)
CO[C@H]1[C@@H](O)CC(OC2[C@@H](O)CC(OC3[C@@H](O)C[C@H](OC4CC[C@@]5(C)C(CCC6C5CC(O)[C@]5(C)[C@H](C7=CC(=O)OC7)CCC65O)C4)O[C@@H]3C)O[C@@H]2C)O[C@@H]1C (stereo partly specified)	10.4% (inactive)
C[N+](C)(C)CC(=O)[O-]	8.81% (inactive)
CCN(CC)CCO[C@H]1CC[C@@]2(C)C(=CC[C@@H]3[C@H]2CC[C@]2(C)C(=O)CC[C@H]32)C1	10.7% (inactive)

same assay, conditions: P. falciparum in erythrocytes, SYBR Green DNA, 72 h; parasite line A

Compound	Potency
Oc1cc[c]([Hg][Cl])cc1	7.94 µM (active)
CC(C)[C@@]1(NC(=O)[C@H]2CC3c4cccc5[nH]cc(c45)C[C@H]3N(C)C2)O[C@@]2(O)C3CCCN3C(=O)[C@@H](Cc3ccccc3)N2C1=O (stereo partly specified)	6.31 µM (active)
CCCCCCCCCC[N+](C)(C)CCCCCCCCCC	5.01 µM (active)

same assay, conditions: P. falciparum in erythrocytes, SYBR Green DNA, 72 h; parasite line B

Compound	Potency
Oc1cc[c]([Hg][Cl])cc1	10 µM (active)
CC(C)[C@@]1(NC(=O)[C@H]2CC3c4cccc5[nH]cc(c45)C[C@H]3N(C)C2)O[C@@]2(O)C3CCCN3C(=O)[C@@H](Cc3ccccc3)N2C1=O (stereo partly specified)	5.01 µM (active)
CCCCCCCCCC[N+](C)(C)CCCCCCCCCC	6.31 µM (active)
